This is part of a sample that, as a whole, favours compounds with a hit. Of some 83,000 tested, about 20% had one in any assay.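 Growth was measured after 48 h exposure to one concentration of compound in 96-well plates. Values under 10 count as active.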 Values without a mark were called inactive. The source made the active and inactive calls.
These compounds were tested on HCT-15 colon (assay: NCI-60 one-dose screen, 48 h (100 = growth as untreated, 0 = no growth, -100 = all killed)). Settings: 10 µM.
Method: Growth inhibition of the HCT-15 human tumor cell line is measured as a screen for anti-cancer activity. Cells are grown in 96 well plates and exposed to the test compound for 48 hours. Compounds are tested at a single concentration, which is 10^-5 M for most compounds. The reported endpoint is percent growth (GI% or GIPRCNT), where numbers from 0 - 100% represent growth inhibition, and numbers from -100% - 0 represent cell death. For example, a value of 40 represents 60% growth inhibition. A value of 0 means no net growth occurred over the course of the experiment. A value of -40 indicates 40% of cells at the beginning of the experiment died by the end of the experiment. A value of -100 means all cells are dead at the end of the experiment.
NCI-60 Human Tumor Cell Lines Screen was performed using the standard one-dose NCI protocol, which is described in more detail at https://dtp.cancer.gov/discovery_development/nci-60/default.htm.
Compounds with GIPRCNT values below 10 were considered active. Activity score was based on GIPRCNT using the following formula: […]
Score is 0 for GIPRCNT values of 100 or above, 50 for GIPRCNT values of 0, and 100 for GIPRCNT values of -100.

SMILES	growth
Cn1cc(-c2nnc(N)nc2-c2c[nH]c3ccc(F)cc23)c2cc(Br)cnc21	59.8%
Cn1cc(-c2cc3nc(-c4c[nH]c5ccccc45)cc(N)n3n2)c2cc(Cl)ccc21	-84% (active)
COc1cc(Nc2nc(O)c(/C=C3\C=Nc4ccccc43)s2)cc(OC)c1OC	-0.515% (active)
COc1ccc(C(=O)COc2ccc(NC(=O)Nc3ccc(Cl)c(C(F)(F)F)c3)cc2)cc1	8.56% (active)
O=C(c1ccc(Cl)cc1)C(c1c[nH]c2ccccc12)c1c[nH]c2ccccc12	-63.9% (active)
COc1ccc(C2OC[C@@]3(C)C4CC[C@]5(C)C(CC=C6C7CC(C)(C)CC[C@]7(C(=O)O)CC[C@]65C)[C@@]4(C)C[C@@H](O)[C@@H]3O2)cc1 (stereo not given in full)	56%
COc1ccc(C(=O)COc2ccc(NC(=O)Nc3ccccc3)cc2)cc1	80.3%
Cc1cc(N=C2NC(=O)S/C2=C\c2ccc(F)cc2)n[nH]1	13.9%
O=C1S/C(=C\c2ccc([N+](=O)[O-])cc2)C(=O)N1CCN1CCCCC1	92.6%
CCn1c(SCC(=O)Nc2ccc(-c3nc4ccccc4[nH]3)cc2)nc2ccccc2c1=O	-50% (active)
CCOC(=O)C1=C(N)N(c2ccc(C)cc2)C2=C(C(=O)CC(C)(C)C2)C1c1ccccc1Br (stereo not given)	58.4%
COc1cc(C2CC(c3ccccc3)=Nc3c(N)nc(N)nc3N2)ccc1Oc1nc(NCCO)nc(N2CCOCC2)n1 (stereo not given)	99.4%
COc1cc(-c2nc3ccc(C)cc3[nH]2)ccc1OCc1nnc(-c2ccccc2Br)o1	36.4%
COc1ccc(-n2c(SCC(=O)NNS(=O)(=O)c3ccccc3)nc3ccc(Cl)cc3c2=O)cc1	92%
COc1cccc(C(=O)CSc2nc(-c3ccc(OCc4ccccc4)c(OC)c3)c(C#N)c(=O)[nH]2)c1	92.8%
C#C[C@]1(O)CC[C@H]2[C@@H]3CC=C4c5sc(Nc6cc(C)cc(C)n6)nc5CC[C@]4(C)[C@H]3CC[C@@]21C	-69.5% (active)
CC1[C@H]2[C@H](C[C@H]3[C@@H]4CC=C5c6sc(Nc7cccc(Cl)n7)nc6CC[C@]5(C)[C@H]4CC[C@@]32C)O[C@]12CC[C@@H](C)CO2 (stereo not given in full)	73.9%
COc1cc(C2CC(c3ccc(Oc4ccc(Cl)cc4)cc3)=NN2c2nc(-c3ccc(Cl)cc3)c(C#N)c(N3CCOCC3)n2)cc(OC)c1OC (stereo not given)	95.7%
COc1cc2oc(-c3cccc(C(=O)Nc4ccc(Cl)cc4)c3)cc(=O)c2c(OCCN)c1OC	-76.6% (active)
COc1ccc(C2c3sc4ccc(C)cc4c3Oc3nc[nH]c(=O)c32)cc1 (stereo not given)	40.6%

SMILES	growth
O=C(CC(=O)Nc1ccc(Oc2ncnc3scc(Nc4n[nH]c(=S)s4)c23)cc1)Nc1ccc(Cl)cc1	66.9%
C#C[C@]1(O)CC[C@H]2[C@@H]3CC=C4c5sc(Nc6ccc(N(C)C)cc6)nc5CC[C@]4(C)[C@H]3CC[C@@]21C	-37.5% (active)
O=C(CSc1nc2ccccc2c(=O)n1-c1ccc(Cl)cc1)Nc1ccc(-c2nc3ccccc3[nH]2)cc1	-7.08% (active)
COc1ccc(Cc2nn(CC(=O)N/N=C/c3ccc([N+](=O)[O-])cc3)c(=O)c3c(C)noc23)cc1	83.7%
Cn1cc(-c2cc(N)n3nc(-c4cn(C)c5ccccc45)cc3n2)c2cc(F)ccc21	-80.2% (active)
Cn1cc(/C=C(/SS/C(=C/c2cn(C)c3cccc(C(=O)O)c23)C(=O)O)C(=O)O)c2c(C(=O)O)cccc21	99.4%
Fc1ccc(/C=C/c2nc3ccccc3n3c(-c4ccc(Cl)cc4)nnc23)cc1	24%
COc1ccc(NCc2cn(-c3ccc(C(=O)O)cc3)nc2-c2ccc(F)cc2)cc1C(F)(F)F	43.7%
O=C(c1ccc(F)cc1)C(c1c[nH]c2ccccc12)c1c[nH]c2ccccc12	7.29% (active)
O=C(Nc1ccc(Oc2ncnc3scc(Nc4n[nH]c(=S)s4)c23)cc1)C1(C(=O)Nc2cccc(C(F)(F)F)c2)CC1	95.4%
Cn1cc(-c2nnc(N)nc2-c2c[nH]c3ccccc23)c2cc(Br)cnc21	25.4%
Cc1ccc(-c2nc(C#N)c(S(=O)(=O)N3CCN(S(C)(=O)=O)CC3)o2)cc1	-74.5% (active)
Cc1ccc2c(c1)C(=O)/C(=C/c1ccc([N+](=O)[O-])cc1)S2	96.2%
COc1ccc(OC)c(-n2cc(C#N)c(N)c2C(=O)c2ccc(Cl)cc2Cl)c1	21.6%
Cc1ccc2sc3c(c2c1)Oc1nc[nH]c(=O)c1C3c1cccc(F)c1 (stereo not given)	92.6%
O=C(CC(=O)Nc1ccc(Oc2ncnc3scc(Nc4n[nH]c(=S)s4)c23)cc1)Nc1ccc(Br)cc1	100%
O=[N+]([O-])c1cccc(-c2nnc3c(/C=C/c4ccccc4O)nc4ccccc4n23)c1	52.5%
COc1ccc(Cc2nn(CC(=O)N/N=C/c3ccc(Br)cc3)c(=O)c3c(C)noc23)cc1	63.8%
Cc1ccc2c(c1)C(=O)/C(=C/c1c[nH]c3ccccc13)S2	29.5%
CC1(C)CC(=O)C2=C(C1)N(Cc1ccc(C(=O)O)cc1)C1=C(C(=O)CC(C)(C)C1)C2c1ccc(Cl)cc1	98.4%

Reference: PubChem BioAssay (NCI)
